The values that follow come from PubChem BioAssay AID624483 (NMMLSC, 2012).

In all, about 360,000 compounds went through this assay and about 11,000 (3.1%) were called active. Inconclusive results (about 2%) are left out. This is one part of a sample in which actives are shown more often than they occur. Values without a mark were called inactive. Cut-off read from the data, not from the text of the source: active = fluorescence intensity above about 16000; inconclusive = no clear call, values can overlap the other calls; inactive = below that.

The experiment is described as follows: counter-screen for toxin protease inhibitors: compound fluorescence, primary screen, artefact control for toxin protease inhibitor project, biochemical, multiplex microsphere, HTS (AID 624483). To be noted: compound autofluorescence counterscreen, microsphere flow cytometry; stronger effect = higher value. A general note: Counterscreens check selectivity or assay interference.
With `O=C(Nc1ccc(S(=O)(=O)N2CCOCC2)cc1)c1ccc2ncsc2c1`, the fluorescence intensity was 4800.
For `O=C(Cc1ccccc1)N/N=C/c1ccc(Cl)cc1Cl`, the fluorescence intensity is 23400 (active).
`CC1(C(=O)NS(=O)(=O)Cc2cccc(Cl)c2)CCN1C(=O)Cc1ccc(Cl)cc1Cl` (stereo unspecified): the fluorescence intensity is 3610.
The result for `COc1ccc(C2OCC3(CO2)SC(=O)NC3=O)cc1OC` (stereo unspecified) reads 2510; that for `Oc1ccc(-n2nnnc2SCc2c(F)cccc2Cl)cc1`, 3260.
In the case of `COc1ccc(S(=O)(=O)Nc2cccnc2)c(Cl)c1Cl` it was 3840; in that of `O=C(Nc1ccc2c(c1)nc1n2CCCCC1)c1cc(S(=O)(=O)N2CCOCC2)ccc1Cl`, 2940; in that of `CCCCn1c(SCC(=O)NCCc2ccc(OC)c(OC)c2)nc2c1c(=O)n(C)c(=O)n2C`, 22600 (active).
The result for `CC(=O)c1ccc(NC(=O)CSc2nc3ccccc3c(=O)n2CCCN2CCOCC2)cc1` reads 3650.
With `O=S(=O)(NCc1ccccn1)c1ccc(Br)s1`, the fluorescence intensity is 18000 (active).
In the case of `O=C(c1cc(C2CCCCN2S(=O)(=O)c2ccccc2)on1)N1CCOCC1` (stereo unspecified) it was 3020; in that of `CCCCC(=O)Nc1ccc(C(=O)NCCCn2ccnc2)cc1`, 10500; in that of `CC(Oc1ccccc1F)C(=O)NN` (stereo unspecified), 2470.
The result for `CCOC(=O)N1CCC(NC(=O)CCc2cn(C)c3ccccc23)CC1` reads 22900 (active).
Regarding `COc1cc(C(=O)NCc2ccc3c(c2)cc(C)n3C)cc(OC)c1OC`, the fluorescence intensity was 3720.
Take `Cc1cc(=O)oc2cc(OC(C)C(=O)Nc3ccc(N4CCOCC4)cc3)ccc12` (stereo unspecified): the fluorescence intensity is 22000 (active).
For `Cc1oc(-c2cccc(Cl)c2)[n+]([O-])c1C`, the fluorescence intensity is 3960.
The result for `COc1ccc(Nc2ccc3ccccc3c2)cc1` reads 3980; that for `Cc1ccc(-c2csc(N(Cc3ccco3)C(=O)c3cccs3)n2)cc1`, 2850.
The result for `CCn1c(Cc2cccs2)nnc1SCC(=O)c1ccc(C)cc1` reads 23000 (active).
In the case of `Cc1ccc(NC(=O)C2CCN(S(=O)(=O)c3ccc4c(c3)NC(=O)CO4)CC2)cc1C` it was 6240; in that of `Cc1cc(Nc2ccc(C(=O)N3CCCCC3)cc2)c2cccc(C)c2n1`, 3660; in that of `CC(C)(C)NC(=O)C(=O)NCc1ccncc1`, 2060.
`CSc1ccccc1C(=O)NCc1ccccc1`: the fluorescence intensity was 3280.
For `COc1ccc(C=C2CCC3C(CCCC34OCCO4)C2=O)cc1` (stereo unspecified), the fluorescence intensity is 2890.
The result for `Nc1nnc(SCn2nnc3ccccc3c2=O)s1` reads 4300.
In the case of `CCOc1cccc(OCCCOc2cccc3cccnc23)c1` it was 2100; in that of `O=C(c1ccc2c(c1)OCO2)N1CCN(C(=O)c2ccco2)CC1`, 20500 (active).
The result for `CC(C)n1c(NCc2c[nH]c3ccccc23)nc2ccccc21` reads 2940.
As to `COc1ccc(N2CC(C)Cn3c2nc2c3c(=O)n(Cc3ccccc3F)c(=O)n2C)c(OC)c1` (stereo unspecified), the fluorescence intensity is 5760.
The result for `CCOC(=O)c1ccc(NC(=O)CSc2nnc(COc3ccccc3OC)n2C)cc1` reads 23600 (active).
As to `CCOc1ccc(-c2nnn(CC(=O)N3CCN(c4ccc(F)cc4)CC3)n2)cc1OCC`, the fluorescence intensity was 6120.
The result for `Cc1cc(C)c2cc(CN(Cc3nnnn3Cc3ccc(F)cc3)C3CCCC3)c(=O)[nH]c2c1` reads 22000 (active); that for `O=C(COC(=O)CCc1ccc(S(=O)(=O)N2CCOCC2)cc1)Nc1cccc(Cl)c1`, 4250; that for `CCOC(=O)N1CCC(C(N)=O)CC1`, 4320.
As for `O=C(NNS(=O)(=O)c1c(F)cc(F)c(Cl)c1F)C12CC3CC(CC(C3)C1)C2`, the fluorescence intensity was 4000.
Regarding `Cn1nc(-c2ccc(Cl)cc2)c2cc(C(=O)NCc3ccco3)sc21`, the fluorescence intensity is 5560.
As to `Cc1ccc(S(=O)(=O)N2CCC(=O)N([C@H](COCc3ccccc3)Cc3ccccc3)CC2)cc1`, the fluorescence intensity is 4440.
As to `CCOC1=C2CN(S(=O)(=O)c3ccc(C)cc3)[C@H](c3cccs3)C[C@H]2[C@H]2C(=O)N(c3ccccc3)C(=O)[C@H]2C1`, the fluorescence intensity is 6240.
In the case of `Cc1ccc(-c2csc3nnc(SCC(=O)NCc4ccco4)n23)cc1` it was 16800 (active).
In the case of `C=CCc1cccc2cc(C(=O)OCC)c(=O)oc12` it was 2480; in that of `O=C(CNC(=O)c1ccccc1)NCC(=O)OCc1ccc(Cl)cc1`, 22400 (active); in that of `OCCNc1nc(Nc2ccc(Cl)c(Cl)c2)nc2ccccc12`, 3890.
On to `CCOC(=O)Cc1ncccc1C(=O)Nc1ccc(OC)cc1`, for which the fluorescence intensity was 3720.
In the case of `O=C(CC1NCCNC1=O)Nc1ccc(Oc2ccccc2)cc1` (stereo unspecified) it was 16900 (active).
On to `CCc1oc(-c2ccc(OC)cc2)c(C(=O)OCCCCCO)c1C(C)OCCO` (stereo unspecified), for which the fluorescence intensity is 5030.
In the case of `COc1cc(C(O)c2nc(-c3cnn(C)c3)cs2)ccc1F` (stereo unspecified) it was 3800.
Take `Cc1occc1C(=O)NC1CCCN(Cc2ccc(CC(C)C)cc2)C1` (stereo unspecified): the fluorescence intensity is 7560.
As to `COc1ccc(C(=O)N/N=C2\CCS(=O)(=O)c3ccc(F)cc32)cc1OC`, the fluorescence intensity is 4530.
In the case of `CCNC(=O)C1(C)CCCN1C(=O)c1ccc(N(C)C)cc1` (stereo unspecified) it was 4040.
With `CCC(C)(C)C1CCC(=NNC(=O)c2ccc(Br)o2)CC1` (stereo unspecified), the fluorescence intensity is 2520.
As to `COC(=O)[C@]12CCCCC=C1N(Cc1ccc(Cl)cc1Cl)C(=O)[C@H](CC(=O)NCc1cccc3ccccc13)C2`, the fluorescence intensity was 5890.
The result for `COC(=O)CN1C(=O)C2(C(C(=O)OC)=C(N)Oc3ccccc32)C2=C1CC(C)(C)CC2=O` (stereo unspecified) reads 23500 (active); that for `CC(=O)c1cccc(NC(=O)[C@@H](NC(N)=O)C(C)C)c1`, 3400; that for `CC1=C(C(=O)N2CCOCC2)CC(CC(=O)NCCCN(C)C)C(=O)N1Cc1ccc(C(C)(C)C)cc1` (stereo unspecified), 5880.
In the case of `COc1ccc(OC)c(Cc2nnc(CCC(=O)NC3CCCC3)o2)c1` it was 2020; in that of `CCCCCC(=O)Nc1ccc(-c2cn3cccnc3n2)cc1`, 4250.
The result for `c1ccc(Cc2c(-c3ccco3)nc3c4ccccc4ccn23)cc1` reads 4810; that for `CCCCOc1ccc(CSC(=N)N)cc1[N+](=O)[O-]`, 2600.
Turning to `CC(C)CCNC(=O)c1[nH]c(C(F)(F)F)nc1-c1ccccc1`, the fluorescence intensity was 5980.
The result for `O=C(N/N=C/c1sc(N2CCCCC2)nc1-c1cccs1)c1cccnc1` reads 16400 (active).
As for `CC(Oc1ccc(Cl)cc1Cl)C(=O)/C=C/N(C)C` (stereo unspecified), the fluorescence intensity was 18300 (active).
The result for `O=C(NCc1cccs1)c1ccc(Br)o1` reads 2540.
The result for `C=CCN1C(=O)C2(C(C(=O)OCC)=C(N)Oc3c2c(=O)oc2ccccc32)c2ccccc21` (stereo unspecified) reads 4120; that for `O=C(NC1CCCC1)C(c1ccccn1)N(C(=O)c1csnn1)C1CCCC1` (stereo unspecified), 3210.
In the case of `CCc1nc2c(OCc3cccc(OC)c3)cccn2c1N(C)C(=O)C(C)C` it was 4100; in that of `CC1(C(=O)Nc2cccc3c2CCCC3)CCN1C(=O)C1(c2ccccc2)CC1` (stereo unspecified), 3760.
In the case of `O=C(COc1ccc2c3c(c(=O)oc2c1)CCC3)NC1CCCCC1`, the fluorescence intensity was 9280.
As for `CC1(C(=O)NCC2CCOCC2)Cc2c(-c3cccc(C(N)=O)c3)ccnc2O1` (stereo unspecified), the fluorescence intensity is 4060.
The result for `CC1(C)OC(=O)C2=C(C[C@@H](C3CCCC3)O[C@@H]2c2ccc(Cl)cc2)O1` reads 6120; that for `O=C(NCc1ccco1)c1ccc(Cn2c(=O)c3sccc3n(Cc3ccc(F)cc3)c2=O)cc1`, 5200; that for `CCCCc1nnc(NC(=O)CSc2nc(C)cc(=O)[nH]2)s1`, 22200 (active).
Consider `COc1ccccc1C(=O)NC(=S)Nc1ccccc1N1CCCCC1`, for which the fluorescence intensity is 5870.
For the molecule `COc1ccc(-c2cc3nc(C)c(CCC(=O)NC(C)CCc4ccco4)c(C)n3n2)c(OC)c1` (stereo unspecified), the fluorescence intensity was 3850.
In the case of `CC(C)NS(=O)(=O)c1ccc(OCC(=O)Nc2ccc3c(c2)OCCO3)cc1` it was 4280.
Consider `COc1ccc(-n2nnnc2SCc2nc(N)nc(N3CCOCC3)n2)cc1`, for which the fluorescence intensity is 2520.
In the case of `Cc1ccc(NC(=O)c2ccc(S(=O)(=O)NCC3CCCO3)cc2)cc1C` (stereo unspecified), the fluorescence intensity is 4660.
As for `CCn1c(CSc2nncn2-c2ccc(OC)cc2)nc2cc(S(=O)(=O)N(C)C)ccc21`, the fluorescence intensity was 20000 (active).
Regarding `COc1cccc(CNC(=O)C2CC(=O)N(C3CCCCCCC3)C2)c1` (stereo unspecified), the fluorescence intensity was 5720.
On to `COc1cc(C(O)c2nc(-c3cccc(C(=O)O)c3)cs2)ccc1F` (stereo unspecified), for which the fluorescence intensity was 3440.
In the case of `CCc1nc2c(OCc3ccccc3)cccn2c1N(C)C(=O)c1ccco1` it was 2960; in that of `COc1ccc(NC(=O)CCC(=O)Nc2nnc(C3CCCCC3)s2)cc1`, 5270; in that of `Cc1ccc(-n2nc3cc(C)c(NC(=O)c4cccnc4)cc3n2)cc1`, 3240.
`OC(c1ccccc1)(c1ccccc1)C1CCN(CCCOc2ccccc2)CC1`: the fluorescence intensity was 6640.
In the case of `COC(=O)c1ccc(S(=O)(=O)N(CCO)Cc2ccccc2)n1C` it was 5690; in that of `Nc1ncnc2c1ncn2[C@@H]1O[C@H](CNC(=O)[C@H](N)Cc2cccnc2)[C@@H](O)[C@H]1O`, 6300.
In the case of `O=C(NC1CCCC1)c1ccc(Br)s1` it was 17100 (active); in that of `CCCC/S(C)=N/S(=O)(=O)c1ccc(C)cc1` (stereo unspecified), 1940.
With `CCc1nc2ccc(C(=O)N3CCN(S(=O)(=O)CC)CC3)cn2c1N(C=O)CCC(C)C`, the fluorescence intensity is 3570.
For `Cc1ccc(S(=O)(=O)/N=S(\C)C(C)C)cc1` (stereo unspecified), the fluorescence intensity was 2730.
The result for `CN(C)CCNC(=O)c1ccc(-c2cn3c(-c4ccc(Oc5ccccc5)cc4)cnc3cn2)cc1` reads 4030; that for `CN(CC(O)COc1ccc(S(=O)(=O)N2CCOCC2)cc1Cl)C1CCCCC1` (stereo unspecified), 4510.
The result for `Cc1nc2ncnn2c(C)c1CCC(=O)N1CCN(C(=O)c2ccco2)CC1` reads 23100 (active); that for `CCC(C)N(C)C1CCN(C(=S)Nc2ccc(OC)cc2)CC1` (stereo unspecified), 4340.
Turning to `Cc1csc(SCC(=O)Nc2ccc(C)c(S(=O)(=O)N(C)C)c2)n1`, the fluorescence intensity was 3940.
The result for `Cc1ccc(C(C)NC(=O)Cn2nc(C)c([N+](=O)[O-])c2C)cc1` (stereo unspecified) reads 8570.
